Screening results deposited in PubChem BioAssay by Sanford-Burnham Center for Chemical Genomics.
CD11b adhes enh: enhancers of human CD11b/CD18 binding to fibrinogen; 93,000 compounds, 0.07% hits; P05107+P11215; K562 CD11b/CD18 adhesion to fibrinogen, ATPlite luminescence; activation, % at 10 µM;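 active = 10 µM primary screen giving 50% or more activity, confirmed by 40% or more on retest at that dose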
CYP2C9 inh: blocks human cytochrome P450 2C9; CYP2C9 Supersomes, luciferin-H conversion, luminescence; AID 777; inhibition, % at 5 µM; 96,000 compounds, 20% hits;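 active = blocking of liver enzyme CYP2C9 beyond about 50% at 5 µM, limit read from the data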
Target sequence (P11712 whole entry, looked up): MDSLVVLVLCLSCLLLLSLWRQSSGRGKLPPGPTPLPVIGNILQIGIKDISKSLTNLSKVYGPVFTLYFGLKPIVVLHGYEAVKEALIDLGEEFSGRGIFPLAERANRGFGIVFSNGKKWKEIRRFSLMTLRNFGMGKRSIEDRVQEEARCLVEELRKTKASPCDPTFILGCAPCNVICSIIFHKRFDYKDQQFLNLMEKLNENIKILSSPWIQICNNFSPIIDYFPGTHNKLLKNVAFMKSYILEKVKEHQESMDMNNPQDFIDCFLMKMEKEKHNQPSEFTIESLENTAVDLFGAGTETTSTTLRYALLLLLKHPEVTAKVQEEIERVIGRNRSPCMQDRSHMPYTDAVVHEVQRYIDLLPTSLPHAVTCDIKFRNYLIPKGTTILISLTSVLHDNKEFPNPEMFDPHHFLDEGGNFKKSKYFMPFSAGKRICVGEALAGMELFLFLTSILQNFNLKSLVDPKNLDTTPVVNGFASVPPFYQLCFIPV
CYP2C9 act: activators of human CYP2C9. P11712. recombinant CYP2C9, luciferin-H conversion, luminescence; hits give high values; factor 1 = untreated enzyme, 0 = blocked. activation factor at 5 µM. 96,000 compounds, 1.4% hits;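 active = activation factor of 2 or more for CYP2C9 at a 5 µM dose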
CYP2C19 inh: blocks human cytochrome P450 2C19 | P33261 | CYP2C19 Supersomes, luciferin-H EGE luminescence, 30 min | inhibition, % at 5 µM | 96,000 compounds, 21% hits | AID 778;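 active = CYP2C19 inhibition above a set limit at 5 µM in the primary screen, cut at about 50% in these data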
Mac1 fbg inh: CD11b/CD18-fibrinogen binding inhibition; P05107+P11215; K562 CD11b/CD18 adhesion to fibrinogen, ATPlite luminescence; Mn2+ added to activate the integrin; inhibition, % at 10 µM; 93,000 compounds, 0.54% hits;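 active = primary inhibition of 50% or more at 10 µM, then 40% or more on retest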
CYP2C19 activ: cytochrome P450 2C19 (human) activation | P33261 | recombinant CYP2C19, luciferin-H EGE luminescence; hits give high values; 0 = fully inhibited enzyme, 1 = untreated enzyme | activation factor at 5 µM | 96,000 tested, under 10 active;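 active = activation factor of at least 2 at 5 µM in the primary screen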
Hits are given with their value; . = inactive; / = no result shown. In the library only some 28% were active in any assay of this set; here they are far more common.

SMILES | CD11b adhes enh | CYP2C9 inh | CYP2C9 act | CYP2C19 inh | Mac1 fbg inh | CYP2C19 activ
O=C(NCc1ccco1)c1cnn2c(C(F)F)cc(-c3ccccc3)nc12 | . | 58 | . | . | . | .
COC(=O)CNc1nc(-c2cccnc2)nc2ccccc12 | . | 56 | . | . | . | .
O=C(Nc1ccc(CN2CCOCC2)cc1)c1ccc(-c2ccc(Br)cc2)o1 | . | . | . | . | . | .
CCOC(=O)CN1C(=O)COc2ccc(Cl)cc21 | . | . | . | . | . | .
Cc1nn(CCO)c(C)c1Oc1ccccc1O | . | . | . | . | . | .
COc1ccc(NC(=O)CSc2nc(-c3ccncc3)nn2CC(=O)N2CCCC2)cc1 | . | 83.4 | . | 92.1 | . | .
COc1cc(C(=O)OCC(=O)Nc2cc(-c3cc(C)c(C)cc3C)nn2-c2ccccc2)cc(OC)c1OC | . | / | / | / | . | /
COc1ccc(S(=O)(=O)NCCSc2ccc(C)cc2)cc1OC | . | . | . | 81.5 | . | .
Cn1c(=O)c2c(nc(N3CCOCC3)n2CCCNC2=NCCC2)n(C)c1=O | . | . | . | . | . | .
Fc1ccccc1OCCCCCCN1CCCC1 | / | . | . | . | / | .
Cc1cc2n(c1)CCn1c(C)ccc1-2 | . | 70 | . | . | . | .
O=C(COc1ccccc1)N1CCN(S(=O)(=O)c2ccc(Cl)cc2)CC1 | . | . | . | . | . | .
COC(=O)c1ccc(NC(=O)C2CCCN(S(=O)(=O)c3cnc[nH]3)C2)cc1 (configuration not stated) | . | 86.4 | . | 78.8 | . | .
Nc1nc2c3ccccc3nc(C3CC3)n2n1 | . | . | . | . | . | .
CC(C)CC(=O)NC(Nc1ccccc1F)C(Cl)(Cl)Cl (configuration not stated) | . | 58 | . | 52 | . | .
CCCN(CCC)C(=O)C[n+]1cccc(/C=N/O)c1 | . | / | / | / | . | /
N/C(=N\OC(=O)CCCCCN1C(=O)c2ccccc2C1=O)c1ccccc1 | . | . | . | . | . | .
CCOC(=O)C1CCCN(c2ncnc3c2cnn3-c2cccc(C)c2)C1 (configuration not stated) | . | . | . | . | . | .
O=[N+]([O-])c1ccccc1/C=N/NC1=NCCCCC1 | . | / | / | / | . | /
CCOc1ccc(-c2nc(C#N)c(N3CCN(Cc4ccccc4)CC3)o2)cc1 | . | 67 | . | . | . | .
O=C(NCCOc1ccccc1)c1ccc2c(c1)OCO2 | . | 59.1 | . | 86.4 | . | .
C(=C\CSc1nnnn1-c1ccccc1)/CSc1nnnn1-c1ccccc1 | . | . | . | . | . | .
Fc1ccccc1COc1ccc(-c2nnn(Cc3ccccc3F)n2)cc1 | . | . | . | . | . | .
Cc1ccc(S(=O)(=O)Nc2cc(C(=O)Nc3cc(C)cc(C)c3)ccc2Cl)cc1 | . | 80 | . | 57 | . | .
O=C(CCCOc1ccc(Cl)cc1)N1CCCCC1 | . | . | . | 98 | . | .
SMILES | CD11b adhes enh | CYP2C9 inh | CYP2C9 act | CYP2C19 inh | Mac1 fbg inh | CYP2C19 activ
Cc1ccc(-c2noc(CCC(=O)Nc3ccccc3C)n2)cc1 | . | . | . | . | . | .
Cc1nc2sc(C(c3cccc(F)c3)N3CCC(C)CC3)c(O)n2n1 (configuration not stated) | . | . | . | 80 | . | .
CCCCC(=O)Nc1ccc(C(=O)NNC(=O)CCCOc2ccc(Cl)cc2Cl)cc1 | . | / | / | / | . | /
Cc1n[nH]c(C)c1S(=O)(=O)NCCc1ccc(Cl)cc1 | . | . | . | . | . | .
CN(C)c1ccc(/C=C/c2cc[n+]([O-])cc2)cc1 | . | 54 | . | 92 | . | .
CCOC(=O)c1cnc(SCC(=O)c2ccccc2)nc1N | . | . | . | 78 | . | .
Cc1cccc2cc(C#N)c(NCCNC(=S)NCCCN3CCOCC3)nc12 | . | 71 | . | . | . | .
O=C(CS(=O)(=O)Cc1ccccc1)N1CCc2ccccc2C1 | . | . | . | . | . | .
O=C(Nc1ccc(S(=O)(=O)N2CCc3ccccc3C2)cc1)C1CCCO1 (configuration not stated) | . | . | . | . | . | .
COc1cccc(N2CCN(CC(=O)Nc3nc4c(s3)CC(C)CC4)CC2)c1 (configuration not stated) | . | 53.1 | . | . | . | .
O=C(CN1CCCCCC1)Nc1ccc(F)c(F)c1F | . | . | . | 72 | . | .
Cc1ccc(NC(=O)CCC(=O)NNC(=O)C(c2ccccc2)c2ccccc2)c(C)c1 | . | . | . | . | . | .
CCOc1ccc2[nH]c(=O)c(CN(CCO)C(=O)c3ccc(F)cc3)cc2c1 | . | . | . | . | . | .
CCCn1nc(NC(=O)C2CCCO2)c2cc3cc(C)ccc3nc21 (configuration not stated) | . | . | . | . | . | .
CC(=O)Nc1ccc(C(=O)OCC(=O)N(Cc2ccccc2)C(C)(C)C)cc1 | . | 71 | . | 79 | . | .
Cc1oc2cc(O)ccc2c(=O)c1N1C(=O)c2ccccc2C1=O | . | . | 2.2 | . | . | .
O=C(NCc1cccnc1)/C(=C\c1ccc(-c2ccc(Cl)c(Cl)c2)o1)S(=O)(=O)c1ccccc1 | . | / | / | / | . | /
Cc1cccc(-n2c(CNC(=O)c3ccccc3)nnc2SCC(=O)Nc2nccs2)c1 | . | . | . | . | . | .
Cc1[nH]nc2c1C(c1ccc(-c3ccccc3C#N)o1)C(C#N)=C(N)O2 (configuration not stated) | . | 93 | . | 68 | . | .
COC(=O)c1cc2ccccc2c(-c2c(OC)c(C(=O)OC)cc3ccccc23)c1OC | / | 81.1 | . | 54.0 | / | .
O=C(CCCn1c(=S)[nH]c2cc3c(cc2c1=O)OCO3)NC1CC1 | / | . | . | . | / | .
O=C(NOC(=O)c1cc(Br)ccc1Cl)c1cccs1 | / | . | . | . | / | .
CSc1ccc(/C=C(\C(=O)O)c2ccc(S(=O)(=O)N3CCCCC3)s2)cc1 | . | / | / | / | . | /
CC(=O)NS(=O)(=O)c1cccnc1Nc1cccc(Cl)c1 | . | 50 | . | . | . | .
O=C(c1cccc(S(=O)(=O)N2CCCC2)c1)N1CCN(c2ccccc2)CC1 | . | . | . | 67 | . | .
CCN(CC)P1(=O)OC(c2cc(OC)c(OC)c(OC)c2)=Nc2c1c(C)nn2-c1ccccc1 (configuration not stated) | . | 96 | . | 78 | . | .
O=C(NCCc1ccccc1)C1CCN(S(=O)(=O)c2cccc3nsnc23)CC1 | . | . | 2 | . | . | .
O=C(Nc1ccc(Cl)cc1C(=O)NCC1CCCO1)c1ccc(Cl)cc1Cl (configuration not stated) | . | / | / | / | . | /
CCCCc1c(C)nc2ccccc2c1SCCC#N | . | / | / | / | . | /
C=C(C)CSc1nc2nc(C)cc(C)n2n1 | . | . | . | . | . | .
